Assay results taken from paper PMC7862700, “An all-to-all approach to the identification of sequence-specific readers for epigenetic DNA modifications on cytosine”.

How the values were obtained:
Test in all cases: DAPPL (digital affinity profiling via proximity ligation, sequencing); 10 mM Tris-HCl pH 7.5, 50 mM NaCl, 1 mM DTT, 4% glycerol, room temperature, 30 min; GST-TFs on glutathione beads, 16-mer random dsDNA library, 0.1% formaldehyde crosslink after washing; high values mean tight binding
[1] = molecular target: T1, FEV (Homo sapiens, UniProt Q99581 1-238); conditions: protein: recombinant; tags: N-terminal GST; dsDNA, one strand shown
T1 sequence: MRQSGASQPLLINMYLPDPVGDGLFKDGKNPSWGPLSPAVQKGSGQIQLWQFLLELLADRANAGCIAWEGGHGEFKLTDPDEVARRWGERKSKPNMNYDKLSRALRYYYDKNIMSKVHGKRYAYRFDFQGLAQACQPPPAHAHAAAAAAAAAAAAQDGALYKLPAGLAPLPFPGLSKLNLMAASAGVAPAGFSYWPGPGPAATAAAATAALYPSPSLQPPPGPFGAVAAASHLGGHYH
Method in brief: (§1)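 Human transcription factors were made in yeast as GST fusions, captured on glutathione beads and barcoded with DNA. With a tag-only sample included, the pool was incubated with 200 nmole of a random double-stranded 16-mer DNA library in Tris/NaCl/DTT/glycerol buffer at room temperature for 30 min, then crosslinked with 0.1% formaldehyde after washing, ligated by proximity, amplified and sequenced. For binding signal, each hexamer's read frequency for a factor is divided by its frequency for the tag-only sample.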

[2] = molecular target: ETV5 (Homo sapiens, UniProt P41161 1-510); conditions: protein: recombinant; tags: N-terminal GST; dsDNA, one strand shown
Method in brief: as §1

[3] = molecular target: HSF1 (Homo sapiens, UniProt Q00613 1-529); conditions: protein: recombinant; tags: N-terminal GST; chain copies: 3; dsDNA, one strand shown
Method in brief: as §1

[4] = molecular target: T2, SPIC (Homo sapiens, UniProt Q8N5J4 1-248); conditions: protein: recombinant; tags: N-terminal GST; dsDNA, one strand shown
T2 sequence: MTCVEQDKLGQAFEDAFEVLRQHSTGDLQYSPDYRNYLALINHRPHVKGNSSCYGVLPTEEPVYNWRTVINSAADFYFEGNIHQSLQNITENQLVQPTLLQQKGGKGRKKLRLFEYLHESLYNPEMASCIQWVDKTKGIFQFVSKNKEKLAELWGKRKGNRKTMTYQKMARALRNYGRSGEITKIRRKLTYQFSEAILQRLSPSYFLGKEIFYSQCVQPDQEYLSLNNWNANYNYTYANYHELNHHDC
Method in brief: as §1

[5] = molecular target: ELF4 (Homo sapiens, UniProt Q99607 1-663); conditions: protein: recombinant; tags: N-terminal GST; dsDNA, one strand shown
Method in brief: as §1

[6] = molecular target: T3, ELK4 (Homo sapiens, UniProt P28324-2 1-405); conditions: protein: recombinant; tags: N-terminal GST; dsDNA, one strand shown
T3 sequence: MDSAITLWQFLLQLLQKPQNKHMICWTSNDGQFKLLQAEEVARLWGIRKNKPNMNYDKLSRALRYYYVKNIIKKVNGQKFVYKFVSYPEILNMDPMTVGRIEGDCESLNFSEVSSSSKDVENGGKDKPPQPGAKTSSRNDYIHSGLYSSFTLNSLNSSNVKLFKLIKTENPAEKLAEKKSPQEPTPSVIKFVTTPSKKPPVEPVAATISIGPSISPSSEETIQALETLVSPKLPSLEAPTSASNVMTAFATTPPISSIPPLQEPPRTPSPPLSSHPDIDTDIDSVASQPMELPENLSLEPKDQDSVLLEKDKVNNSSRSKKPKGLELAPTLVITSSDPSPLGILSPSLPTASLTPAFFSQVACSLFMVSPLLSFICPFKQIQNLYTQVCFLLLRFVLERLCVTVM
Method in brief: as §1

[7] = molecular target: T4, ETV2 (Homo sapiens, UniProt O00321 1-342); conditions: protein: recombinant; tags: N-terminal GST; dsDNA, one strand shown
T4 sequence: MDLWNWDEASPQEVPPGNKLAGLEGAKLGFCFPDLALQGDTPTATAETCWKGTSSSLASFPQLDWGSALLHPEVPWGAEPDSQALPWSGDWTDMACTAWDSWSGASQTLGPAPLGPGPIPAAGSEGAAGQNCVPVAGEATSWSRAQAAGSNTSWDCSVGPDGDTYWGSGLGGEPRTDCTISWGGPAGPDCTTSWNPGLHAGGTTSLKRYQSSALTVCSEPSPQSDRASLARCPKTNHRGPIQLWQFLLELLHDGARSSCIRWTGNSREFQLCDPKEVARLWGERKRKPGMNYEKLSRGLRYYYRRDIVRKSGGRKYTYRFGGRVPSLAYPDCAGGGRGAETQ
Method in brief: as §1

[8] = molecular target: T5, ELF3 (Homo sapiens, UniProt P78545 1-371); conditions: protein: recombinant; tags: N-terminal GST; dsDNA, one strand shown
T5 sequence: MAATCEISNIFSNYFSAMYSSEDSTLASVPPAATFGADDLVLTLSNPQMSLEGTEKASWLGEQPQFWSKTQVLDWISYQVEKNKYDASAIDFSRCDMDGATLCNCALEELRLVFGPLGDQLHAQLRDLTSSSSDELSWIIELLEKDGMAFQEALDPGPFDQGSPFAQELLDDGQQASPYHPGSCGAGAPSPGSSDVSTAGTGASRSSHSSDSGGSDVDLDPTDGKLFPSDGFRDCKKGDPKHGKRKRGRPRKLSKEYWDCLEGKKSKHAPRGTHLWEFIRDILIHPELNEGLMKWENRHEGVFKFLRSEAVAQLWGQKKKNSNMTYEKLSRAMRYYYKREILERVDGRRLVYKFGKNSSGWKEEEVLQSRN
Method in brief: as §1

[9] = molecular target: CRX (Homo sapiens, UniProt O43186 1-299); conditions: protein: recombinant; tags: N-terminal GST; dsDNA, one strand shown
Method in brief: as §1

[10] = molecular target: ETV1 (Homo sapiens, UniProt P50549 1-477); conditions: protein: recombinant; tags: N-terminal GST; dsDNA, one strand shown
Method in brief: as §1

[11] = molecular target: T6, ERF (Homo sapiens, UniProt P50548 1-548); conditions: protein: recombinant; tags: N-terminal GST; dsDNA, one strand shown
T6 sequence: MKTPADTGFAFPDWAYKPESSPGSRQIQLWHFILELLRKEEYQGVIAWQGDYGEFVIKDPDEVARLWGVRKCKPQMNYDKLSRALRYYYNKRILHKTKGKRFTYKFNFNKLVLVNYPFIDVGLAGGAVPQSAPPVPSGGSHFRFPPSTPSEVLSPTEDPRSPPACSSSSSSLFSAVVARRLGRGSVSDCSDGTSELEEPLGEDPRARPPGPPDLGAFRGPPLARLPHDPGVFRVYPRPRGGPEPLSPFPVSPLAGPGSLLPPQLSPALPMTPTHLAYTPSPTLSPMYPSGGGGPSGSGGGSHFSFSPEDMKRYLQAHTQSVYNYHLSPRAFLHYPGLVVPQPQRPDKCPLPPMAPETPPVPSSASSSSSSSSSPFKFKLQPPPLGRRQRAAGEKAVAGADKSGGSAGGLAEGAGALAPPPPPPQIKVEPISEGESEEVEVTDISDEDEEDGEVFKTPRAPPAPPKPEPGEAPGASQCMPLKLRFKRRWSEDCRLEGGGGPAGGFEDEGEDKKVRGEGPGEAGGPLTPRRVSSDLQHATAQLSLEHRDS
Method in brief: as §1

[12] = molecular target: T7, ETV3L (Homo sapiens, UniProt Q6ZN32 1-361); conditions: protein: recombinant; tags: N-terminal GST; dsDNA, one strand shown
T7 sequence: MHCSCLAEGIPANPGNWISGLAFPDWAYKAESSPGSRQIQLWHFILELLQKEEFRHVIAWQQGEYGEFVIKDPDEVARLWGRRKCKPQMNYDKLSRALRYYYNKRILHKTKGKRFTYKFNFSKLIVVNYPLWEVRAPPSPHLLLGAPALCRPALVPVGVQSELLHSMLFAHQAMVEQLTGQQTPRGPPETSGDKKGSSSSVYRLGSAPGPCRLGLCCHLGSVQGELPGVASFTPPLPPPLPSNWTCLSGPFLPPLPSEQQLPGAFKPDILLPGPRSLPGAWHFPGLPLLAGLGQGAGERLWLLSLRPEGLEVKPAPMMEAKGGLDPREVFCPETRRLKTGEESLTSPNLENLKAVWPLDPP
Method in brief: as §1

[13] = molecular target: T8, ETS2 (Homo sapiens, UniProt P15036 1-469); conditions: protein: recombinant; tags: N-terminal GST; dsDNA, one strand shown
T8 sequence: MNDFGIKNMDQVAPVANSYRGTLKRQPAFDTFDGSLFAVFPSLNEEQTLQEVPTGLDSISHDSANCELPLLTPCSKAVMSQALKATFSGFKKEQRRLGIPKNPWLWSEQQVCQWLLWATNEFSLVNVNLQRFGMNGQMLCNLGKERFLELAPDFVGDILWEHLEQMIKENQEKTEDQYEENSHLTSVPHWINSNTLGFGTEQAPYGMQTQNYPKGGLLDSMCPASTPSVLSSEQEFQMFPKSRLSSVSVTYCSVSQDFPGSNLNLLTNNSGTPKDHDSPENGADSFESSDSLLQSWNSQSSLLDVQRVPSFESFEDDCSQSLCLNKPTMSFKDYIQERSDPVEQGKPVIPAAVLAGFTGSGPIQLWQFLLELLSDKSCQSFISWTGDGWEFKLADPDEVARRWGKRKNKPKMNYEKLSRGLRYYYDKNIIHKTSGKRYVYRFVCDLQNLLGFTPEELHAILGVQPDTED
Method in brief: as §1

[14] = molecular target: T9, SPDEF (Homo sapiens, UniProt O95238 1-335); conditions: protein: recombinant; tags: N-terminal GST; dsDNA, one strand shown
T9 sequence: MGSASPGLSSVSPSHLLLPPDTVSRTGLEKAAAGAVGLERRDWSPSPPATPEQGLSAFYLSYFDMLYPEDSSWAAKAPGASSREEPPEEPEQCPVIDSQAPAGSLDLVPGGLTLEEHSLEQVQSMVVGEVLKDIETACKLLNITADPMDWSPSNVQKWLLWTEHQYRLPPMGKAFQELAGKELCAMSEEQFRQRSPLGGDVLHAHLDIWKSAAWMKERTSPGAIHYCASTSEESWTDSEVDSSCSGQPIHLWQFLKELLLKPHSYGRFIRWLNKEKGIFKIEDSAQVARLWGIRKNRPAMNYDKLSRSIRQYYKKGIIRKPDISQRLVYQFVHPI
Method in brief: as §1

[15] = molecular target: T10, ETV7 (Homo sapiens, UniProt Q9Y603 1-341); conditions: protein: recombinant; tags: N-terminal GST; dsDNA, one strand shown
T10 sequence: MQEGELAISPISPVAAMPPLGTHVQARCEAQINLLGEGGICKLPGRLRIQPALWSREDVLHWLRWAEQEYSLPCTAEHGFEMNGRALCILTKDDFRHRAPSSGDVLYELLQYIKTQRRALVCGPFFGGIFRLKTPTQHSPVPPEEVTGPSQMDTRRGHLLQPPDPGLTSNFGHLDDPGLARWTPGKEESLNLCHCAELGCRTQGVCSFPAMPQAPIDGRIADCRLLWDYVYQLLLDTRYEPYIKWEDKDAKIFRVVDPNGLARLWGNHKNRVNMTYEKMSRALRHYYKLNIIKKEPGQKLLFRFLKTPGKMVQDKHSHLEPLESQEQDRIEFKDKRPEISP
Method in brief: as §1

[16] = molecular target: T11, ELF5 (Homo sapiens, UniProt Q9UKW6-2 1-255); conditions: protein: recombinant; tags: N-terminal GST; dsDNA, one strand shown
T11 sequence: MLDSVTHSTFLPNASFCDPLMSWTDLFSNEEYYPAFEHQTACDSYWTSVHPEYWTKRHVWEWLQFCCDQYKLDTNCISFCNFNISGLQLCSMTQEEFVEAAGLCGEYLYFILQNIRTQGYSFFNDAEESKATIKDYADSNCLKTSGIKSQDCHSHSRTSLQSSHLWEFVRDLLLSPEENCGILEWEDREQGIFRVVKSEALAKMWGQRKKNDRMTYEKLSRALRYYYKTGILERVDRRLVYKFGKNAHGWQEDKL
Method in brief: as §1

[17] = molecular target: T12, ETV3 (Homo sapiens, UniProt P41162-2 1-143); conditions: protein: recombinant; tags: N-terminal GST; dsDNA, one strand shown
T12 sequence: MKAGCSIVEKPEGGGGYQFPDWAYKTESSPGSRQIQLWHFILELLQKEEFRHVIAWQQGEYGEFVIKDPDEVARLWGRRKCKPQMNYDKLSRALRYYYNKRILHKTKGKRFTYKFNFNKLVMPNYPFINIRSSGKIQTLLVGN
Method in brief: as §1

[18] = molecular target: ETV6 (Homo sapiens, UniProt P41212 1-452); conditions: protein: recombinant; tags: N-terminal GST; dsDNA, one strand shown
Method in brief: as §1

Chain of ETV6 (P41212 whole entry): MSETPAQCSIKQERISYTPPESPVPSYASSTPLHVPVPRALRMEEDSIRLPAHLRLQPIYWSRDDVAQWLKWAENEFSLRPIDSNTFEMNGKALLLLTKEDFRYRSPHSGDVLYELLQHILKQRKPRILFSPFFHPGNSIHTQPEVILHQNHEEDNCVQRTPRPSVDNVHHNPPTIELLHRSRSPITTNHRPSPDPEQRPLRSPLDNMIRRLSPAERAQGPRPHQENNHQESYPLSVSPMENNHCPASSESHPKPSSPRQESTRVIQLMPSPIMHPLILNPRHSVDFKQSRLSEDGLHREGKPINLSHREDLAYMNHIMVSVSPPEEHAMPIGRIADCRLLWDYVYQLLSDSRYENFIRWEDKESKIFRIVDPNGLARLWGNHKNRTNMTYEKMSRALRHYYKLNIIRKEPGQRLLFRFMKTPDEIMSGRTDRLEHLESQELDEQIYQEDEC
Chain of ETV5 (P41161 whole entry): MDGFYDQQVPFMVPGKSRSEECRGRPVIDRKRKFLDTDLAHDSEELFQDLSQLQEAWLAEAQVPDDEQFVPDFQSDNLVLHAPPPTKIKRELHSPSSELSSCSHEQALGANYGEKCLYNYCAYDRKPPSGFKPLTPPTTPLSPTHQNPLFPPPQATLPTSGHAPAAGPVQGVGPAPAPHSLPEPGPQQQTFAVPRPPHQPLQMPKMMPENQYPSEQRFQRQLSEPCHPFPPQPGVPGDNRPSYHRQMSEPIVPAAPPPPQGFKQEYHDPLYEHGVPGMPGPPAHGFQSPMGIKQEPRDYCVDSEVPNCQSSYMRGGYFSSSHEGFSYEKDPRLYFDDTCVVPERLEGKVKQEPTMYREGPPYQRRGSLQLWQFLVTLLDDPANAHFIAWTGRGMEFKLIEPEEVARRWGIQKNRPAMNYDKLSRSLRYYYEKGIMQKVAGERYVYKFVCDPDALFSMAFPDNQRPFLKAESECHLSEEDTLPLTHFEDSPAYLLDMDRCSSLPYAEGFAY
Chain of ETV1 (P50549 whole entry): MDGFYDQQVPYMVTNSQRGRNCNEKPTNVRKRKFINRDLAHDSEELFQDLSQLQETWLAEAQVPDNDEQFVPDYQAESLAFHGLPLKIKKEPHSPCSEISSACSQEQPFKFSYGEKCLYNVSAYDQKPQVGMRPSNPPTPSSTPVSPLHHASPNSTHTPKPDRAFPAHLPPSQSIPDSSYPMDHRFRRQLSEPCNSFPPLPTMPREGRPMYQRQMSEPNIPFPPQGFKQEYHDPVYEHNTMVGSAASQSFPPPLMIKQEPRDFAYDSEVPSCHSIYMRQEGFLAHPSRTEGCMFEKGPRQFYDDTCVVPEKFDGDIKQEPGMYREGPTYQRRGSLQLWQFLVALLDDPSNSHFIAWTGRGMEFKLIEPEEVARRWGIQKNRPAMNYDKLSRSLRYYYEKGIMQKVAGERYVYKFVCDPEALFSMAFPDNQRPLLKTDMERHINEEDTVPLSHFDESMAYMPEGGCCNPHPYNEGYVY
Chain of CRX (O43186 whole entry): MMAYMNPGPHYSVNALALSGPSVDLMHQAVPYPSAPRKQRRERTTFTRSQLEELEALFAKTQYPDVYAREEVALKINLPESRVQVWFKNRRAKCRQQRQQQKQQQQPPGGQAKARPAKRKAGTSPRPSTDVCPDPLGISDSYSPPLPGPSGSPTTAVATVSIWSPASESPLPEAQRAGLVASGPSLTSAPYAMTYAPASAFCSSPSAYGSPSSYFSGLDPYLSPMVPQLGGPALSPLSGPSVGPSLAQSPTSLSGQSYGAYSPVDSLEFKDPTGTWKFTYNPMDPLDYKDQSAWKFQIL
Chain of HSF1 (Q00613 whole entry): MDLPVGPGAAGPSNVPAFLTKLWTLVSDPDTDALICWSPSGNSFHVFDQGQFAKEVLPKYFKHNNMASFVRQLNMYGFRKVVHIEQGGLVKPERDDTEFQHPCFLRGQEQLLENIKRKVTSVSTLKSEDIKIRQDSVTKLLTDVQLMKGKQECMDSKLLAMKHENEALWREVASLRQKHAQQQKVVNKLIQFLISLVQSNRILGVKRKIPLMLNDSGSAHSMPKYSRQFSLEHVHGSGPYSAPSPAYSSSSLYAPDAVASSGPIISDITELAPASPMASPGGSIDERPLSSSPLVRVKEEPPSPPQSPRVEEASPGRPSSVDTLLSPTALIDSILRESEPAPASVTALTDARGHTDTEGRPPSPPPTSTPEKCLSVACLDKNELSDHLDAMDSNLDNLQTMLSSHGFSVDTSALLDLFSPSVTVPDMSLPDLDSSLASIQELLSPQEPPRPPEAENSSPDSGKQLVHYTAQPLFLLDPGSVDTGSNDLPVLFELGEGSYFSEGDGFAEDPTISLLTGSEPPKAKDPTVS
Chain of ELF4 (Q99607 whole entry): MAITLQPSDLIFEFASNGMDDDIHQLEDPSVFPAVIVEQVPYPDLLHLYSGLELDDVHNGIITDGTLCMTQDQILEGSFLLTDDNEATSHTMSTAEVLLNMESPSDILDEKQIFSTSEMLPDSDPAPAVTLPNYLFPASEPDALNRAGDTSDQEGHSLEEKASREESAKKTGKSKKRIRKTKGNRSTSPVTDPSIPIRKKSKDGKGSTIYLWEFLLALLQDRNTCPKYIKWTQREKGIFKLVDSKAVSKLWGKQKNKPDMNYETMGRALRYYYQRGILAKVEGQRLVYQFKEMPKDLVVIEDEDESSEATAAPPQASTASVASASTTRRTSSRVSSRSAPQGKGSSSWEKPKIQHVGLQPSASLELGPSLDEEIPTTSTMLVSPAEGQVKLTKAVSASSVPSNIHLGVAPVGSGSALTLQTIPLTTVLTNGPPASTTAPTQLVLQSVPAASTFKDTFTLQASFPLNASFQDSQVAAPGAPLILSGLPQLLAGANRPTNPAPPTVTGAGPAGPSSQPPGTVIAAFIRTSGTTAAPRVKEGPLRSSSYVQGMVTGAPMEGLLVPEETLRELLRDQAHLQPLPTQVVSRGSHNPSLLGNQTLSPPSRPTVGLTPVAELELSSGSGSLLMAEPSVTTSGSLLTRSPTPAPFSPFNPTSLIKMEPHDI

## ACAATT
[1]
  binding signal: 1.27 fold enrichment (6-mer frequency, TF over GST control)
[2]
  binding signal: 1.33 fold enrichment (6-mer frequency, TF over GST control)
[3]
  binding signal: 1.18 fold enrichment (6-mer frequency, TF over GST control)
[4]
  binding signal: 1.17 fold enrichment (6-mer frequency, TF over GST control)
[5]
  binding signal: 1.25 fold enrichment (6-mer frequency, TF over GST control)
[6]
  binding signal: 1.26 fold enrichment (6-mer frequency, TF over GST control)
[7]
  binding signal: 1.29 fold enrichment (6-mer frequency, TF over GST control)
[8]
  binding signal: 1.35 fold enrichment (6-mer frequency, TF over GST control)
[9]
  binding signal: 1.13 fold enrichment (6-mer frequency, TF over GST control)
[10]
  binding signal: 1.24 fold enrichment (6-mer frequency, TF over GST control)
[11]
  binding signal: 1.25 fold enrichment (6-mer frequency, TF over GST control)
[12]
  binding signal: 1.23 fold enrichment (6-mer frequency, TF over GST control)
[13]
  binding signal: 1.29 fold enrichment (6-mer frequency, TF over GST control)
[14]
  binding signal: 1.13 fold enrichment (6-mer frequency, TF over GST control)
[15]
  binding signal: 1.21 fold enrichment (6-mer frequency, TF over GST control)
[16]
  binding signal: 1.32 fold enrichment (6-mer frequency, TF over GST control)
[17]
  binding signal: 1.27 fold enrichment (6-mer frequency, TF over GST control)
[18]
  binding signal: 1.25 fold enrichment (6-mer frequency, TF over GST control)
